Experimental data taken from PubChem BioAssay (EPA / NIEHS).
Activity calls are given as the source filed them. How the source made its calls: active means hit-call score of the fitted dose curve at least 0.9, where 1 is the maximum; inactive means score below 0.9.

Assays:
[1] = ATG_GLI_CIS: Attagene CIS-FACTORIAL HepG2 Assay for human Zinc Finger Protein GLI1 (AID 2282945); conditions: HepG2, Attagene cis-factorial reporter mRNA, GLI element; actives raise or lower the signal
In short: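 HepG2 cells transiently transfected with cis-promoter multiplexed reporter units report endogenous transcription factor activity. After 24 h chemical exposure, reporter mRNA was quantified by RT-PCR, 6-FAM labelling, HpaI digestion and capillary electrophoresis, with bidirectional fitting against DMSO.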

[2] = ATG_ISRE_CIS: Attagene CIS-FACTORIAL HepG2 Assay for human Interferon Regulatory Factor 1 (IRF1) binding to an Interferon-Stimulated Response Element (ISRE) (AID 2282948); conditions: HepG2 ISRE cis-reporter (Attagene), mRNA transcription readout; actives raise or lower the signal
In short: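 Multiplexed mRNA reporter readout in human liver HepG2 cells: cis-element-driven reporters transfected, compound added for 24 h, transcripts amplified, fluorescently labelled and sized by capillary electrophoresis; curve fitting bidirectional against DMSO.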

[3] = ATG_M_32_CIS: Attagene CIS-FACTORIAL HepG2 Assay for M32 Transcription Factor (Internal Marker) (AID 2282949); conditions: HepG2 Attagene cis-factorial M32 reporter, mRNA; actives raise or lower the signal;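 further: background control marker of the multiplexed CIS panel rather than a real target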
In short: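 Transient MRTU transfection of HepG2; 24 h compound treatment; TriZol RNA, oligo(dT) RT, reporter PCR, 6-FAM primer extension, HpaI cut, CE. Gain/loss of signal vs DMSO.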

[4] = ATG_M_06_CIS: Attagene CIS-FACTORIAL HepG2 Assay for M06 Transcription Factor (Internal Marker) (AID 2282950); conditions: HepG2 Attagene CIS-FACTORIAL M06 internal marker reporter; actives raise or lower the signal
In short: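 HepG2 cells transiently transfected with cis-regulated multiple reporter transcription units were exposed to chemical for 24 h; reporter mRNA was quantified by RT-PCR, 6-FAM primer labelling, HpaI digestion and capillary electrophoresis, fitted bidirectionally against DMSO.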

[5] = molecular target: Hypoxia-inducible factor 1-alpha (Homo sapiens) (UniProt Q16665); test: ATG_HIF1a_CIS: Attagene CIS-FACTORIAL HepG2 Assay for human Hypoxia Inducible Factor 1 (HIF1A) (AID 2282951); conditions: HepG2 Attagene cis-factorial HIF1a reporter transcription; actives raise or lower the signal
Sequence of Hypoxia-inducible factor 1-alpha (Homo sapiens) (Q16665 whole entry, looked up): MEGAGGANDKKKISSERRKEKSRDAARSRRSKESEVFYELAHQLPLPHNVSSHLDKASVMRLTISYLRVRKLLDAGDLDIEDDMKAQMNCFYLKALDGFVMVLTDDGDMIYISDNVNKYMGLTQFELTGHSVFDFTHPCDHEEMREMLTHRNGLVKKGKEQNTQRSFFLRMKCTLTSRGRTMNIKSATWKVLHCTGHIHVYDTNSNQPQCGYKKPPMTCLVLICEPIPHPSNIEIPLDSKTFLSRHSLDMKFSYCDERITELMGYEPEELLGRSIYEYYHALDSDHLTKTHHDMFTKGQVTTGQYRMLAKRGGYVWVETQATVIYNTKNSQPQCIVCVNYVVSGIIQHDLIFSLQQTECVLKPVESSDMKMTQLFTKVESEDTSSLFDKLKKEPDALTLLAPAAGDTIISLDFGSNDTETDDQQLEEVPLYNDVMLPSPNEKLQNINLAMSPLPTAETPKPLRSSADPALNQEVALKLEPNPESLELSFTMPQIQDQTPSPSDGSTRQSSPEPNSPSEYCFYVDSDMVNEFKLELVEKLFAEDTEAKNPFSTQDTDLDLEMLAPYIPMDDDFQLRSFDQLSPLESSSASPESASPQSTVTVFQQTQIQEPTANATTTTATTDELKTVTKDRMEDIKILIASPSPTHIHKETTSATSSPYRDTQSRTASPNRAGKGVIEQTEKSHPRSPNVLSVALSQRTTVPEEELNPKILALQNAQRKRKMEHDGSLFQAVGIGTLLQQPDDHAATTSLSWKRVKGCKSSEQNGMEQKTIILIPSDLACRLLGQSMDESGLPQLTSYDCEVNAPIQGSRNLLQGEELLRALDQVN
In short: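 Cis-element reporter constructs were transiently transfected into HepG2 cells, which were treated for 24 h; reporter RNA was reverse-transcribed, amplified, labelled and resolved by capillary electrophoresis.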

[6] = molecular target: Heat shock factor protein 1 (Homo sapiens) (UniProt Q00613); test: ATG_HSE_CIS: Attagene CIS-FACTORIAL HepG2 Assay for human Heat Shock Transcription Factor 1 (HSE) (AID 2282953); conditions: HepG2 HSE cis-reporter, Attagene RNA transcription; actives raise or lower the signal
Sequence of Heat shock factor protein 1 (Homo sapiens) (Q00613 whole entry, looked up): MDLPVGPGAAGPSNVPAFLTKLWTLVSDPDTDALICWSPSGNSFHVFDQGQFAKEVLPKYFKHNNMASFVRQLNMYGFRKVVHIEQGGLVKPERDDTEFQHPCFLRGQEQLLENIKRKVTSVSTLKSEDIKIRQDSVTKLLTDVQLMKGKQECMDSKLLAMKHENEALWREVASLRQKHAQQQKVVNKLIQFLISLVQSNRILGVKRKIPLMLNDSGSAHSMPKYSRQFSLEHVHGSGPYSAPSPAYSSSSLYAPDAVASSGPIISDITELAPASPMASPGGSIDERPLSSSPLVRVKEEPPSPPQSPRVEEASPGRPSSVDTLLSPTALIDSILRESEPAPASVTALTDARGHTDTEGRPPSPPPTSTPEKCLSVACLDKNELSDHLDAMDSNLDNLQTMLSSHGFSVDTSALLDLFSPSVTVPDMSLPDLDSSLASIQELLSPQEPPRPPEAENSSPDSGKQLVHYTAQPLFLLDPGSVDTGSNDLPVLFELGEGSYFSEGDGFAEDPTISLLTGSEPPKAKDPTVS
In short: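 HepG2 cells transiently transfected with multiple reporter transcription units under cis-regulatory promoter control, measuring endogenous transcription factor activity. After 24 h chemical exposure, reporter mRNA quantified by RT-PCR, fluorescent labelling, HpaI digestion and capillary electrophoresis; bidirectional fit versus DMSO.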

[7] = ATG_MRE_CIS: Attagene CIS-FACTORIAL HepG2 Assay for human Metal Responsive Element (MRE) (AID 2282954); conditions: HepG2 MRE cis-reporter transcription, Attagene multiplex; actives raise or lower the signal
In short: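 Readout: capillary electrophoresis of 6-FAM-labelled, HpaI-digested RT-PCR reporter products. System: HepG2 cells carrying transient multiplexed cis reporters, dosed 24 h. Analysis: bidirectional fit, DMSO baseline.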

[8] = molecular target: Paired box protein Pax-6 (Homo sapiens) (UniProt P26367); test: ATG_Pax6_CIS: Attagene CIS-FACTORIAL HepG2 Assay for human Paired Box 6 (PAX6) (AID 2282956); conditions: HepG2 CIS-FACTORIAL PAX6 reporter transcription, RNA readout; actives raise or lower the signal
Sequence of Paired box protein Pax-6 (Homo sapiens) (P26367 whole entry, looked up): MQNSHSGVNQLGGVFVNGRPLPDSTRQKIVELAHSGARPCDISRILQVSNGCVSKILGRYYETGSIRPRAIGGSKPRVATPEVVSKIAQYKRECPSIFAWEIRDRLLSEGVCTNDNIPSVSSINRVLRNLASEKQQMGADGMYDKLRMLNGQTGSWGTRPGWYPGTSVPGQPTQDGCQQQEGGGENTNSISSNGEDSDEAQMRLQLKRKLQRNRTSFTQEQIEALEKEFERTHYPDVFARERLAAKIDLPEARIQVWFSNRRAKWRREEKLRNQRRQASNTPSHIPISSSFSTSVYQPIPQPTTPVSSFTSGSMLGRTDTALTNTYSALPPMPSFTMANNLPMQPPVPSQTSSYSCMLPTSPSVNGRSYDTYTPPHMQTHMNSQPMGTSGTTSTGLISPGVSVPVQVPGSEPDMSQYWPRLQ
In short: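 Fluorescent RT-PCR products separated by capillary electrophoresis report PAX6-linked promoter mRNA in HepG2 cells 24 h post-dose. Curves fitted bidirectionally, DMSO as negative control.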

[9] = ATG_PXRE_CIS: Attagene CIS-FACTORIAL HepG2 Assay for human Pregnane X Receptor Element (PXRE) (AID 2282957); conditions: HepG2 Attagene CIS-FACTORIAL PXRE reporter, mRNA; actives raise or lower the signal
In short: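 Bidirectional activity, baselined to DMSO, derived from reporter mRNA fluorescence (RT-PCR plus capillary electrophoresis) in HepG2 cells bearing cis-promoter reporter units, 24 h exposure.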

[10] = ATG_PPRE_CIS: Attagene CIS-FACTORIAL HepG2 Assay for human Peroxisome Proliferator-activated Response Element (PPRE) (AID 2282958); conditions: HepG2 PPRE cis-element reporter, Attagene transcription factor profiling; actives raise or lower the signal
In short: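 DMSO served as negative control and baseline for bidirectional curve fitting. Signal came from PPRE-regulated reporter mRNA in HepG2 cells, measured 24 h post-dosing by RT-PCR, 6-FAM primer extension and capillary electrophoresis.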

[11] = ATG_Sox_CIS: Attagene CIS-FACTORIAL HepG2 Assay for human SRY-box transcription factor (SOX) (AID 2282960); conditions: HepG2 Attagene cis-factorial SOX reporter, mRNA; actives raise or lower the signal
In short: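 Fluorescence-labelled cDNA fragments from reporter transcripts, sized by CE, give the signal. Cells: HepG2, transiently transfected with cis-regulated reporter units. Exposure 24 h; DMSO negative control; bidirectional curve fitting.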

[12] = molecular target: Transcription factor Sp1 (Homo sapiens) (UniProt P08047); test: ATG_Sp1_CIS: Attagene CIS-FACTORIAL HepG2 Assay for human Specificity Protein 1 (Sp1) (AID 2282961); conditions: HepG2 Sp1 cis-reporter transcription, actives raise or lower the signal
Sequence of Transcription factor Sp1 (Homo sapiens) (P08047 whole entry, looked up): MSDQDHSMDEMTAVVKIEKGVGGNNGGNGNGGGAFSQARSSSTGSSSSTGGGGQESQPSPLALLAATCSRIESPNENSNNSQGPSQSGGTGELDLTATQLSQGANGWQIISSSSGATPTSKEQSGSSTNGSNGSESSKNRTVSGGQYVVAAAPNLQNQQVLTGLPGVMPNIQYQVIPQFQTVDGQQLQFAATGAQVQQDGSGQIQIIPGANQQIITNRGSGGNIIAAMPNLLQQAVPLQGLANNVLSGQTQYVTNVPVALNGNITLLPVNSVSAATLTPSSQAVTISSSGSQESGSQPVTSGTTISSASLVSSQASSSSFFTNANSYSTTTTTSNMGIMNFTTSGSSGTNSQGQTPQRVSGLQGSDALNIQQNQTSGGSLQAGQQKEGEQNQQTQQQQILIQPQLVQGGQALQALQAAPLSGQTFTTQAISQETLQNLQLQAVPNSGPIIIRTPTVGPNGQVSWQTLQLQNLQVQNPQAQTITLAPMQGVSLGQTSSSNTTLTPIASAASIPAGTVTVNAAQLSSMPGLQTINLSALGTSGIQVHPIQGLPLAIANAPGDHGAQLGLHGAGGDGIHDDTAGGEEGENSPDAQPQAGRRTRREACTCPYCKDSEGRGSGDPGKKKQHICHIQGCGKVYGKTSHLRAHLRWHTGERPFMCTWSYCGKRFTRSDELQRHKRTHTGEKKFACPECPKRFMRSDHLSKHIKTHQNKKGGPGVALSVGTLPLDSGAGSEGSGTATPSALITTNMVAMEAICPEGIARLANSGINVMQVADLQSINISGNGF
In short: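 Chemicals are dosed onto HepG2 cells transfected with multiple cis-promoter reporter constructs, and after 24 h reporter RNA is reverse-transcribed, PCR-amplified and resolved by capillary electrophoresis for fluorescence quantitation; activity is scored up or down against DMSO.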

[13] = ATG_SREBP_CIS: Attagene CIS-FACTORIAL HepG2 Assay for human Sterol Regulatory Element Binding (SREBP) (AID 2282962); conditions: HepG2 Attagene cis-factorial SREBP reporter, mRNA; actives raise or lower the signal
In short: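 Endogenous factor activity is measured in HepG2 through multiplexed reporter units under cis-element control. Following a 24 h incubation, reporter transcripts are reverse-transcribed, PCR-amplified and sized by capillary electrophoresis; activity is fitted in both directions relative to DMSO.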

[14] = molecular target: Signal transducer and activator of transcription 3 (Homo sapiens) (UniProt P40763); test: ATG_STAT3_CIS: Attagene CIS-FACTORIAL HepG2 Assay for human Signal Transducer and Activator of Transcription 3 (STAT3) (AID 2282963); conditions: HepG2, Attagene cis-factorial STAT3 reporter transcription; actives raise or lower the signal
Sequence of Signal transducer and activator of transcription 3 (Homo sapiens) (P40763 whole entry, looked up): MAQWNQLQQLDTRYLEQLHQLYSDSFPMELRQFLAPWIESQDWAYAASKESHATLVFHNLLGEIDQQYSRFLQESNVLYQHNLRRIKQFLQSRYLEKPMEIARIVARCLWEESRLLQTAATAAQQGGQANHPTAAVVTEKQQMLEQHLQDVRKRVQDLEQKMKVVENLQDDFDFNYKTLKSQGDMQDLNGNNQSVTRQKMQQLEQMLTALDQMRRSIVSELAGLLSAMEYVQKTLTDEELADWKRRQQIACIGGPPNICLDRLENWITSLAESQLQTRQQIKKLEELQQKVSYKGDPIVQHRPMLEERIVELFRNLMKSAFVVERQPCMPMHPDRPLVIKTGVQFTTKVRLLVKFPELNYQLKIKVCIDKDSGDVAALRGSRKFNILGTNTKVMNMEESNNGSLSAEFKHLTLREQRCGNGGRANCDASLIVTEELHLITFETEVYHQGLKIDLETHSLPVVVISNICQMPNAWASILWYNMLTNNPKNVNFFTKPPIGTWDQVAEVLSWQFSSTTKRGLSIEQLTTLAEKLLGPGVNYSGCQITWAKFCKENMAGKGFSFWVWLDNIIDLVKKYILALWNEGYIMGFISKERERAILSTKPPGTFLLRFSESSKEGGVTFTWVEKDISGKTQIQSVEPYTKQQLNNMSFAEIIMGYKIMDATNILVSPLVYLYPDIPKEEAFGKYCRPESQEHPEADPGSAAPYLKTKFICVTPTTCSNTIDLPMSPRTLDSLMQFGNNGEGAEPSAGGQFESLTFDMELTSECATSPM
In short: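 Uses human liver HepG2 transiently carrying cis-regulated reporter transcription units. Following 24 h dosing, reporter mRNA induction was detected by RT-PCR and capillary electrophoresis, analysed bidirectionally versus DMSO.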

[15] = ATG_TA_CIS: Attagene CIS-FACTORIAL HepG2 Assay for human TA Basal Promoter (AID 2282964); conditions: HepG2 Attagene CIS-factorial TA basal promoter reporter; actives raise or lower the signal
In short: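 HepG2 cells transiently transfected with multiplexed cis-promoter reporter units, dosed 24 h. Reporter mRNA measured by RT-PCR, 6-FAM labelling, HpaI digestion and capillary electrophoresis; bidirectional fit versus DMSO baseline, serving as background control.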

[16] = molecular target: Hepatocyte nuclear factor 6 (Homo sapiens) (UniProt Q9UBC0); test: ATG_HNF6_CIS: Attagene CIS-FACTORIAL HepG2 Assay for human Hepatocyte Nuclear Factor 6 (HNF6) (AID 2282952); conditions: HepG2 Attagene cis-factorial HNF6 reporter transcription; actives raise or lower the signal
Sequence of Hepatocyte nuclear factor 6 (Homo sapiens) (Q9UBC0 whole entry, looked up, the tested form may be a part): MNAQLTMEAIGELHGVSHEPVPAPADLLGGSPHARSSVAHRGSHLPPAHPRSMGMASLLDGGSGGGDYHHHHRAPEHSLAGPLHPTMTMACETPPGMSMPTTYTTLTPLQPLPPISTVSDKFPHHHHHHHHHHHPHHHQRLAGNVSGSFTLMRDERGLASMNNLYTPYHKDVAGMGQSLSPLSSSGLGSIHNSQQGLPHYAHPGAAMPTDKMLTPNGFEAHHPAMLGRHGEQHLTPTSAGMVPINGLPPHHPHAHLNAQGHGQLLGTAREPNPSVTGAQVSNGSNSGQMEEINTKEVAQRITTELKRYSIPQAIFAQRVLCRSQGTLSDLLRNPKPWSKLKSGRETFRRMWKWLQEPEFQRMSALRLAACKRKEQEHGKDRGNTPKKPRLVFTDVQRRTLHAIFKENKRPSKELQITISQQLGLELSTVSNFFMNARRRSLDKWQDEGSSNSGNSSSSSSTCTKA
In short: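 Twenty-four-hour chemical treatment of reporter-transfected HepG2 cells precedes RNA isolation, DNase-treated reverse transcription and PCR of reporter sequences. Labelled fragments are sized by capillary electrophoresis and fitted bidirectionally versus DMSO.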

[17] = ATG_RORE_CIS: Attagene CIS-FACTORIAL HepG2 Assay for human RAR-related Orphan Receptor Element (RORE) (AID 2282959); conditions: HepG2 Attagene cis-factorial RORE reporter, mRNA; actives raise or lower the signal
In short: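 Transfect HepG2 with MRTUs; treat 24 h; extract RNA; RT with oligo(dT); PCR with reporter-specific primers; 6-FAM primer extension; HpaI digest 2 h at 37 C; capillary electrophoresis. Fit vs DMSO, bidirectional.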

[18] = ATG_PBREM_CIS: Attagene CIS-FACTORIAL HepG2 Assay for human Phenobarbital-responsive Enhancer Module (PBREM) (AID 2282955); conditions: HepG2 PBREM cis-reporter, Attagene multiplexed transcription; actives raise or lower the signal
In short: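 Multiplexed cis-reporter readout in human hepatoma HepG2 cells; PBREM-regulated transcript quantified after 24 h exposure by fluorescent RT-PCR fragment analysis. Signal changes up or down fitted relative to DMSO.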

SMILES	outcome [1]	outcome [2]	outcome [3]	outcome [4]	outcome [5]	outcome [6]	outcome [7]	outcome [8]	AC50 [9]	outcome [10]	outcome [11]	outcome [12]	outcome [13]	outcome [14]	outcome [15]	outcome [16]	outcome [17]	outcome [9]	outcome [18]
C=C(C)CCCC(C)CCO (stereo unspecified)	inactive	inactive	inactive	inactive	inactive	inactive	inactive	inactive	6.72 µM (active)	inactive	inactive	inactive	inactive	inactive	inactive				
CCCC(O)C(CC)CO (stereo unspecified)	inactive	inactive	inactive	inactive	inactive	inactive	inactive	inactive	47.6 µM (active)	inactive		inactive	inactive	inactive	inactive	inactive	inactive		
CC/C=C\CCCCO	inactive	inactive	inactive	inactive	inactive	inactive	inactive	inactive			inactive	inactive	inactive	inactive			inactive	inactive	
OCC=Cc1ccccc1	inactive	inactive	inactive	inactive	inactive	inactive	inactive	inactive	33.1 µM (active)			inactive	inactive	inactive	inactive				
CCC(CC)CO	inactive	inactive	inactive	inactive		inactive	inactive	inactive		inactive	inactive	inactive	inactive	inactive	inactive	inactive	inactive	inactive	inactive
CCCCCCCC1CCCC1=O (stereo unspecified)	inactive	inactive	inactive	inactive	inactive	inactive	inactive		27.9 µM (active)	inactive	inactive	inactive	inactive	inactive	inactive	inactive	inactive		
N#CCCNCCC#N	inactive	inactive	inactive	inactive	inactive	inactive	inactive	inactive		inactive		inactive	inactive	inactive	inactive		inactive	inactive	inactive
CC(=O)Oc1c(C)c(C)c2c(c1C)CC[C@@](C)(CCC[C@H](C)CCC[C@H](C)CCCC(C)C)O2	inactive	inactive	inactive	inactive		inactive	inactive	inactive		inactive	inactive	inactive	inactive	inactive	inactive	inactive	inactive	inactive	inactive
CC1=CC[C@@H]2C[C@H]1C2(C)C	inactive	inactive	inactive	inactive	inactive	inactive	inactive	inactive		inactive	inactive	inactive	inactive	inactive	inactive	inactive	inactive	inactive	
